Tat transport = E. coli Tat export inhibitors, primary screen, MC4100, TorA-mCherry reporter, fluorescence, single point | 340,000 tested, 0.036% active | inhibition, % at 10 µM | AID 488895, 2010;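 active = mean replicate inhibition at least 50% and at least half of replicates individually reaching 50%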;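 note: exported cargo escapes ClpAP degradation while cytoplasmic cargo is degraded and loses fluorescence; 0% = median of neutral control wells and 100% = median of NaSCN control wells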
AddAB inh = growth inhibition of E. coli expressing H. pylori AddAB, primary screen, AddAB inhibitor project, absorbance. inhibition, % at 11.9 µM. 330,000 tested, 0.29% active; in the data active = inhibition above about 12%;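 note: 0% = vehicle wells of infected cells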
E coli growth-1 = E. coli growth inhibition, primary screen, OD600; Escherichia coli growth, 23 h; hits give low values; OD600 absorbance (test concentration not listed); 330,000 tested, 0.21% active; AID 1053175, 2014;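 active = OD600 absorbance below the run mean of sample wells minus 3.6 SD, in any replicate, cut at about 0.56 in these data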
phage Ecoli inh = growth loss of phage-infected E. coli, primary screen, RecBCD inhibitor project, absorbance, with phage, HTS. inhibition, % at 11.9 µM. 360,000 tested, 0.26% active; in the data active = inhibition above about 11%
E coli growth-2 = E. coli V3065 growth inhibition, primary screen, counter-screen for AddAB inhibitor project, absorbance, OD600; 18 h; inhibition, % at 11.9 µM; 330,000 tested, 0.27% active; AID 449728, 2010;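 active = inhibition above the campaign's mean inhibition across all tested compounds plus 3 SD, cut at about 9.9% in these data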;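 note: uninfected addAB+ strain grown without phage in ampicillin broth; 0% = DMSO wells and 100% = ciprofloxacin 0.95 µg/ml wells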
AddAB conf = growth loss of phage-infected E. coli expressing H. pylori AddAB, confirmation, AddAB inhibitor project, absorbance, E. coli V3065, T4 phage, triplicate | shares compounds with AddAB inh | OD; T4 phage with gene 2 nonsense mutations | inhibition, % at 11.9 µM | 880 tested, 64% active;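 active = mean inhibition above a set limit taken from the earlier primary screen, cut at about 13% in these data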;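 note: higher means less bacterial growth since AddAB block lets phage replicate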
RecBCD counter = growth loss of RecBCD+ E. coli with mutant T4 phage, counter-screen for AddAB inhibitor project, absorbance, V66 E. coli. shares compounds with AddAB inh. OD growth. inhibition, % at 11.9 µM. 880 tested, 73% active. AID 488955, 2010;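 active = mean inhibition above the mean of solvent-only control wells plus 3 SD, cut at about 4% in these data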;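 note: optical density read after an 18 h incubation at 37 °C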
bact viab count = bacterial viability inhibition counter-screen, confirmation, counter-screen for AddAB inhibitor project, absorbance; shares compounds with AddAB inh; absorbance (AddAB counterscreen); inhibition, % at 11.9 µM; 880 tested, 35% active; AID 488956, 2010; in the data active = inhibition above about 25%
RecBCD conf = growth loss of phage-infected RecBCD+ E. coli, confirmation, RecBCD inhibitor project, absorbance, E. coli V66, T4 gene 2 phage; shares compounds with phage Ecoli inh; 890 tested, 45% active; E. coli V66 + T4 2- phage, growth OD; inhibition, % at 11.9 µM;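 active = mean inhibition over triplicates exceeding the hit threshold derived in the original primary screen, cut at about 11% in these data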
Ecoli viability = E. coli viability inhibition, counter-screen for RecBCD inhibitor project, absorbance, high throughput; AID 651983, 2013; shares compounds with phage Ecoli inh; 890 tested, 29% active; absorbance (OD) growth; inhibition, % at 11.9 µM; in the data active = inhibition above about 20%;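 note: E. coli strain V66 grown with compound alone and no phage infection; 0% = bacteria with DMSO vehicle only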
AddAB counter = growth loss of phage-infected AddAB-carrying E. coli, confirmation, counter-screen for RecBCD inhibitor project, absorbance, E. coli V3065, T4 phage | E. coli expressing H. pylori AddAB + T4 phage, OD growth; gene 2 mutant T4, recBCD-deleted host | inhibition, % at 11.9 µM | shares compounds with phage Ecoli inh | 890 tested, 45% active;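 active = mean inhibition above the solvent-only control wells' mean plus 3 SD, cut at about 22% in these data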;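 note: higher means less bacterial growth from phage killing when AddAB is blocked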
The depositor's hits bear a star. This is a sample that favours compounds with a hit; in the whole collection about 0.5% have one here.

What do the screens show for `COc1ccc(NC(=O)NNC(=O)c2cc(C3CC3)nc3ccccc23)c(OC)c1`?
Tat transport: -5; AddAB inh: 2; E coli growth-1: 0.68; phage Ecoli inh: 1; E coli growth-2: -3

Results for CCC(=O)c1cn(CC(=O)Nc2ccc(OC)cc2)c2ccccc12 ?
Tat transport: -10; AddAB inh: 13*; phage Ecoli inh: 11*; E coli growth-2: 14*; AddAB conf: 12; RecBCD counter: 11*; bact viab count: 9; RecBCD conf: 3; Ecoli viability: 6; AddAB counter: 5

What do the screens show for `Cc1cccc(NC(c2ccc(O)cc2)c2ccc3ccc(C)nc3c2O)n1` (centres undefined)?
Tat transport: -4; AddAB inh: 3; E coli growth-1: 0.69; phage Ecoli inh: 6; E coli growth-2: -1

Results for CC(=O)Nc1ccc(C(=O)OCC(=O)c2ccc(F)cc2)cc1 ?
Tat transport: 0; AddAB inh: 2; E coli growth-1: 0.65; phage Ecoli inh: 5; E coli growth-2: 1

Results for COc1c(F)c(F)cc2c(=O)c(C(=O)O)cn(C3CC3)c12 ?
Tat transport: 68*; AddAB inh: 98*; E coli growth-1: 0.05*; phage Ecoli inh: 95*; E coli growth-2: 98*; AddAB conf: 98*; RecBCD counter: 99*; bact viab count: 102*; RecBCD conf: 98*; Ecoli viability: 99*; AddAB counter: 98*

What do the screens show for `CC(C)CC(CO)N1CCN(Cc2ccccc2)CCC1=O` (centres undefined)?
E coli growth-1: 0.7

How did CC(=O)c1cc(Cl)ccc1OCC(=O)NC1CCCC1 do in these assays?
Tat transport: 2; E coli growth-1: 0.68; phage Ecoli inh: 5

How did CCc1nnc(NS(=O)(=O)c2ccc(N=Cc3c(C)[nH]n(-c4cccc(Cl)c4)c3=O)cc2)s1 do in these assays?
Tat transport: -13; AddAB inh: 24*; E coli growth-1: 0.62; phage Ecoli inh: 11*; E coli growth-2: 16*; AddAB conf: 9; RecBCD counter: 4.8*; bact viab count: 14; RecBCD conf: 10; Ecoli viability: 7; AddAB counter: 31*

Results for CCN1CCN(c2cc3c(cc2F)c(=O)c(C(=O)O)cn3C2CC2)CC1 ?
Tat transport: 146*; AddAB inh: 99*; E coli growth-1: 0.064*; phage Ecoli inh: 102*; E coli growth-2: 100*; AddAB conf: 99*; RecBCD counter: 100*; bact viab count: 99*; RecBCD conf: 102*; Ecoli viability: 104*; AddAB counter: 103*

Results for Cc1cn([C@H]2C[C@H](N=[N+]=[N-])[C@@H](CO)O2)c(=O)[nH]c1=O ?
Tat transport: 39; AddAB inh: 100*; phage Ecoli inh: 97*; E coli growth-2: 100*; AddAB conf: 100*; RecBCD counter: 71*; bact viab count: 100*; RecBCD conf: 97*; Ecoli viability: 93*; AddAB counter: 101*

Results for O=c1[nH]cnc2c1ncn2[C@H]1CC[C@@H](CO)O1 ?
Tat transport: 8; AddAB inh: 97*; phage Ecoli inh: 101*; E coli growth-2: 98*; AddAB conf: 98*; RecBCD counter: 96*; bact viab count: 98*; RecBCD conf: 98*; Ecoli viability: 100*; AddAB counter: 99*

Results for Oc1ccc(F)c2cccnc12 ?
Tat transport: -1; AddAB inh: 1; E coli growth-1: 0.68; phage Ecoli inh: 3; E coli growth-2: 1

What do the screens show for `Cc1ccccc1CN1CC2CC(c3cnc(N4CCOCC4)s3)N3CCC[C@@]23C1=O` (some centres undefined)?
E coli growth-1: 0.69

What do the screens show for `COc1cc(CN2CCCCCC2)cc(OC)c1OC`?
Tat transport: 2; AddAB inh: 3; E coli growth-1: 0.67; phage Ecoli inh: 2; E coli growth-2: 0

What do the screens show for `CC(C)CC(NC(=O)c1nc[nH]c1C(=O)NC(c1ccccc1)c1ccccc1)C(=O)OCc1ccccc1` (centres undefined)?
E coli growth-1: 0.69

How did C=C1c2cccc(O)c2C(=O)C2C(=O)[C@]3(O)C(=O)C(C(N)=O)C(=O)[C@@H](N(C)C)[C@@H]3[C@@H](O)[C@H]12 (some centres undefined) do in these assays?
Tat transport: 145*; AddAB inh: 100*; phage Ecoli inh: 99*; E coli growth-2: 102*; AddAB conf: 101*; RecBCD counter: 101*; bact viab count: 99*; RecBCD conf: 103*; Ecoli viability: 105*; AddAB counter: 104*

Results for CCOC(=O)C1C2COc3ccc(Cl)cc3C2N2C(=O)CN(Cc3ccco3)C(=O)[C@@]12C (some centres undefined) ?
E coli growth-1: 0.67

How did O=c1c2ccccc2nc(N/N=C/c2ccc(O)cc2)n1O do in these assays?
Tat transport: -5; AddAB inh: 2; phage Ecoli inh: 2; E coli growth-2: 2

What do the screens show for `CN1CCc2c(sc(NC(=O)c3ccc([N+](=O)[O-])o3)c2C(N)=O)C1`?
Tat transport: 56*; AddAB inh: 99*; phage Ecoli inh: 80*; E coli growth-2: 99*; AddAB conf: 102*; RecBCD counter: 82*; bact viab count: 102*; RecBCD conf: 69*; Ecoli viability: 89*; AddAB counter: 103*

What do the screens show for `CCn1cc(C(=O)O)c(=O)c2cc(F)c(N3CCN(C(=S)NC(=O)c4ccccc4C)CC3)cc21`?
Tat transport: 59*; AddAB inh: 99*; E coli growth-1: 0.071*; phage Ecoli inh: 97*; E coli growth-2: 100*; AddAB conf: 99*; RecBCD counter: 101*; bact viab count: 100*; RecBCD conf: 104*; Ecoli viability: 105*; AddAB counter: 104*

Results for NCC1OC(C23CC4CC(CC(C4)C2)C3)Cc2c1ccc(O)c2O (centres undefined) ?
E coli growth-1: 0.55

Compound activity from PubChem.
